Results filed as inconclusive are left out. Activity calls are given as the source filed them. Calls come from the whole dose curve; as a rule, active = well fitted inhibition curve with a large enough effect; inconclusive = small, poorly fitted or top-dose-only effect; inactive = flat fitted curve, though single readings scatter.
Key:
P93_24 = test: qHTS profiling for inhibitors of Plasmodium falciparum proliferation (AID 504749);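 note: 0% = DMSO vehicle and full inhibition = artemisinin control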; conditions: P. falciparum in erythrocytes, SYBR Green DNA, 72 h; series mostly up to 28.7 µM
How it was run: (§1)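 Each compound contacts P. falciparum-infected red blood cells for 72 h at 37 C; lysis buffer (Tris, EDTA, saponin, Triton X, SYBR Green I) is added and fluorescence measured next morning; values normalized to controls.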

P94_40 = test: as above; conditions: P. falciparum in erythrocytes, SYBR Green DNA, 72 h; series mostly up to 28.7 µM
How it was run: as §1

PAD = test: as above; conditions: P. falciparum in erythrocytes, SYBR Green DNA, 72 h; series mostly up to 28.7 µM
How it was run: as §1

PC15 = test: as above; conditions: P. falciparum in erythrocytes, SYBR Green DNA, 72 h; series mostly up to 28.7 µM
How it was run: as §1

PC26 = test: as above; conditions: P. falciparum in erythrocytes, SYBR Green DNA, 72 h; series mostly up to 28.7 µM
How it was run: as §1

PC49 = test: as above; conditions: P. falciparum in erythrocytes, SYBR Green DNA, 72 h; series mostly up to 28.7 µM
How it was run: as §1

SC27B = test: as above; conditions: P. falciparum in erythrocytes, SYBR Green DNA, 72 h; series mostly up to 28.7 µM
How it was run: as §1

TAB109 = test: as above; conditions: P. falciparum in erythrocytes, SYBR Green DNA, 72 h; series mostly up to 28.7 µM
How it was run: as §1

TAB113 = test: as above; conditions: P. falciparum in erythrocytes, SYBR Green DNA, 72 h; series mostly up to 28.7 µM
How it was run: as §1

TAB165 = test: as above; conditions: P. falciparum in erythrocytes, SYBR Green DNA, 72 h; series mostly up to 28.7 µM
How it was run: as §1

W2 = test: as above; conditions: P. falciparum in erythrocytes, SYBR Green DNA, 72 h; series mostly up to 28.7 µM
How it was run: as §1

CRL-7250 = normal cell line; test: Cytotoxic Profiling of Annotated Libraries Using Quantitative High-Throughput Screening (AID 1296008); conditions: Five cell lines viability, CellTiter-Glo ATP luminescence, 48-72 h; hits give low values; for max response: % is set by controls: 0 for no effect and ±100 for the full control effect
How it was run: (§2)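 Cells exposed to compounds for 48 or 72 hr at 37 degrees Celsius. Viability read as ATP-coupled luminescence with CellTiter-Glo after 10 min at room temperature.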

HEK293 = test: as above; conditions: Five cell lines viability, CellTiter-Glo ATP luminescence, 48-72 h; hits give low values
How it was run: as §2

HaCat [1] = test: as above; conditions: Five cell lines viability, CellTiter-Glo ATP luminescence, 48-72 h; hits give low values
How it was run: as §2

KB-3-1 = test: as above; conditions: Five cell lines viability, CellTiter-Glo ATP luminescence, 48-72 h, hits give low values
How it was run: as §2

NIH3T3 = test: as above; conditions: Five cell lines viability, CellTiter-Glo ATP luminescence, 48-72 h; hits give low values
How it was run: as §2

HACAT [2] = test: qHTS assay to identify novel small-molecules to repurpose for Merkel cell carcinoma treatment (AID 1296009); conditions: MCC and control cell lines, CellTiter-Glo viability, 72 h; at 44.8 µM (top of the series) unless noted
How it was run: (§3)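 Dose-response viability screen; 72 hr exposure at 37 degree celsius; CellTiter-Glo added, 10 min room temperature, luminescence read; RLUs scaled between no-cell and DMSO wells.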

MCC-13 = test: as above; conditions: MCC and control cell lines, CellTiter-Glo viability, 72 h; series mostly up to 46 µM
How it was run: as §3

MCC-26 = test: as above; conditions: MCC and control cell lines, CellTiter-Glo viability, 72 h; series mostly up to 46 µM
How it was run: as §3
Note: nearly all actives have a fitted effect of over 60% in size.

O=S1(=O)OC(c2ccc(O)cc2)(c2ccc(O)cc2)c2ccccc21
inactive: Potency (P93_24) | Potency (P94_40) | Potency (PAD) | Potency (PC15) | Potency (PC26) | Potency (PC49) | Potency (SC27B) | Potency (TAB109) | Potency (TAB113) | Potency (TAB165) | Potency (W2) | outcome (CRL-7250) | max response (HEK293) -9.72% | outcome (HaCat [1]) | max response (KB-3-1) 15.7% | outcome (NIH3T3) | outcome (HACAT [2]) | outcome (MCC-13) | outcome (MCC-26)

O=C(NCN1CCOCC1)c1cnccn1
inactive: Potency (P93_24) | Potency (P94_40) | Potency (PAD) | Potency (PC15) | Potency (PC26) | Potency (PC49) | Potency (SC27B) | Potency (TAB109) | Potency (TAB113) | Potency (TAB165) | Potency (W2) | max response (CRL-7250) 3.76% | max response (HEK293) 3.79% | outcome (HaCat [1]) | max response (KB-3-1) -13.5% | max response (NIH3T3) -0.98% | outcome (HACAT [2]) | outcome (MCC-13) | outcome (MCC-26)

NC(N)=NS(=O)(=O)c1ccc(N)cc1
inactive: Potency (P93_24) | Potency (P94_40) | Potency (PAD) | Potency (PC15) | Potency (PC26) | Potency (PC49) | Potency (SC27B) | Potency (TAB109) | Potency (TAB113) | Potency (TAB165) | Potency (W2) | outcome (CRL-7250) | max response (HEK293) -6.28% | outcome (HaCat [1]) | max response (KB-3-1) 15.5% | outcome (NIH3T3) | outcome (HACAT [2]) | outcome (MCC-13) | outcome (MCC-26)

C[C@H]1COc2c(C3(N)CC3)c(F)cc3c(=O)c(C(=O)O)cn1c23
inactive: Potency (P93_24) | Potency (P94_40) | Potency (PAD) | Potency (PC15) | Potency (PC26) | Potency (PC49) | Potency (SC27B) | Potency (TAB109) | Potency (TAB113) | Potency (TAB165) | max response (CRL-7250) 2.54% | max response (HEK293) 4.33% | outcome (HaCat [1]) | max response (KB-3-1) 14.4% | max response (NIH3T3) 1.93% | outcome (HACAT [2]) | outcome (MCC-13) | outcome (MCC-26)

O[C@@H]1CO[C@H]2[C@@H]1OC[C@@H]2O
inactive: Potency (P93_24) | Potency (P94_40) | Potency (PAD) | Potency (PC15) | Potency (PC26) | Potency (PC49) | Potency (SC27B) | Potency (TAB109) | Potency (TAB113) | Potency (TAB165) | Potency (W2) | outcome (CRL-7250) | max response (HEK293) -0.534% | outcome (HaCat [1]) | max response (KB-3-1) 6.79% | max response (NIH3T3) 4.37% | outcome (HACAT [2]) | outcome (MCC-13) | outcome (MCC-26)

COc1nccnc1NS(=O)(=O)c1ccc(N)cc1
inactive: Potency (P93_24) | Potency (P94_40) | Potency (PAD) | Potency (PC15) | Potency (PC26) | Potency (PC49) | Potency (SC27B) | Potency (TAB109) | Potency (TAB113) | Potency (TAB165) | Potency (W2) | max response (CRL-7250) 3.15% | max response (HEK293) 4.9% | outcome (HaCat [1]) | max response (KB-3-1) -12% | outcome (NIH3T3) | outcome (HACAT [2]) | outcome (MCC-13) | outcome (MCC-26)

CNc1c2c(nn1C)CCCC2
inactive: Potency (P93_24) | Potency (P94_40) | Potency (PAD) | Potency (PC15) | Potency (PC26) | Potency (PC49) | Potency (SC27B) | Potency (TAB109) | Potency (TAB113) | Potency (TAB165) | Potency (W2) | max response (CRL-7250) 2.3% | max response (HEK293) -6.59% | outcome (HaCat [1]) | max response (KB-3-1) -8.03% | max response (NIH3T3) 4.21% | outcome (HACAT [2]) | outcome (MCC-13) | outcome (MCC-26)

CC(=O)Oc1cccc(C)c1
inactive: Potency (P93_24) | Potency (P94_40) | Potency (PAD) | Potency (PC15) | Potency (PC26) | Potency (PC49) | Potency (SC27B) | Potency (TAB109) | Potency (TAB113) | Potency (TAB165) | Potency (W2) | max response (CRL-7250) 2.1% | max response (HEK293) -2.07% | outcome (HaCat [1]) | max response (KB-3-1) -6.53% | max response (NIH3T3) -2.31% | outcome (HACAT [2]) | outcome (MCC-13) | outcome (MCC-26)

NS(=O)(=O)c1ccc(C(=O)O)cc1
inactive: Potency (P93_24) | Potency (P94_40) | Potency (PAD) | Potency (PC15) | Potency (PC26) | Potency (PC49) | Potency (SC27B) | Potency (TAB109) | Potency (TAB113) | Potency (TAB165) | Potency (W2) | max response (CRL-7250) -10.9% | max response (HEK293) -0.608% | outcome (HaCat [1]) | max response (KB-3-1) 9.5% | max response (NIH3T3) 1.17% | outcome (HACAT [2]) | outcome (MCC-13) | outcome (MCC-26)

CN1C(C)(C)CCCC1(C)C
inactive: Potency (P93_24) | Potency (P94_40) | Potency (PAD) | Potency (PC15) | Potency (PC26) | Potency (PC49) | Potency (SC27B) | Potency (TAB109) | Potency (TAB113) | Potency (TAB165) | Potency (W2) | max response (CRL-7250) -19.2% | max response (HEK293) -21.6% | outcome (HaCat [1]) | max response (KB-3-1) 7.25% | max response (NIH3T3) -1.07% | outcome (HACAT [2]) | outcome (MCC-13) | outcome (MCC-26)

CC(=O)Nc1ccccc1
inactive: Potency (P93_24) | Potency (P94_40) | Potency (PAD) | Potency (PC15) | Potency (PC26) | Potency (PC49) | Potency (SC27B) | Potency (TAB109) | Potency (TAB113) | Potency (TAB165) | Potency (W2) | max response (CRL-7250) 2.87% | max response (HEK293) -7.78% | outcome (HaCat [1]) | max response (KB-3-1) 12.7% | outcome (NIH3T3) | outcome (HACAT [2]) | outcome (MCC-13) | outcome (MCC-26)
